BRCT_PPI_green – inhibitors of human BRCA1 BRCT-phosphoprotein interaction (green fluorophore) | BRCA1 BRCT-phosphopeptide binding, green fluorescence polarization | 0.05% of 75,000 active | Potency, µM (top dose mostly 76.9 µM), for the others: at the highest dose activity change, negative = inhibition, most hits filed as inhibitors | P38398;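 also: potency is read from the fitted curve at half-maximal effect; plate controls were peptide without protein for full effect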
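Fluorescence polarization: His-tagged BRCT (~35 kDa BRCA1 C-terminus, 250 nM) bound to 100 nM fluorescein-labeled phosphorylated 10-aa BACH1 peptide, pH 7.3 phosphate buffer with DTT and Tween 20. Compounds incubated 12 min at room temperature; inhibition read as lowered polarization.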
BRCT_inh_red – disrupts BRCA1 BRCT binding to phosphoprotein, red fluorophore readout; P38398; BRCT-phosphopeptide binding, red fluorescence polarization; Potency, µM (series often up to 76.9 µM), inactives show at the top dose activity change, negative = inhibition, actives largely listed as inhibitors; 0.03% of 75,000 active; AID 892; also: % is scaled to controls: 0 for no effect and ±100 for the full control effect
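Rhodamine-labelled pBACH1 10-mer (100 nM) bound to BRCT domain (100 nM) at pH 7.3; compounds incubated 12 min room temperature, polarization read. Free peptide defines full inhibition; unlabelled decapeptide titrated as control.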
YjeE_inh – YjeE (TsaE) inhibition, E. coli | P0AF67 | purified YjeE enzyme, qHTS inhibition assay | Potency, µM | 0.05% of 71,000 active | AID 605
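Purified YjeE (10 uM) with BODIPY Texas Red-labeled ADP probe (2 uM); compounds pin-transferred, 15 min at room temperature. Binding inhibition read as decreased fluorescence polarization; ADP titration as control.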
Pol_III_holo_inh – blocks replication by bacterial DNA polymerase III holoenzyme | reconstituted DNA polymerase III holoenzyme replication, biochemical | Potency, µM (top dose mostly 57.1 µM), inactives show top-dose activity change, negative = inhibition | 0.25% of 71,000 active | AID 603; also: potency is read from the fitted curve at half-maximal effect; % is scaled to controls: 0 for no effect and ±100 for the full control effect
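Reconstituted *E. coli* holoenzyme (0.35 nM Pol III, 1 nM beta, 154 nM SSB, 2 nM primase) was preincubated with compound for 15 min at RT. Synthesis on 1.4 nM ssM13Gori ran 35 min, then was stopped with PicoGreen/EDTA and read as dsDNA fluorescence.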
Tau_fil_binding – binders of human tau filaments; P10636; Potency, µM (titrated, usually from 57.1 µM), inactives show at the highest dose activity change, negative = inhibition; AID 596; recombinant tau filaments, thioflavin S fluorescence, 15 h; filaments grown with octadecylsulfate alongside compound; 2% of 71,000 active;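 also: potency is read from the fitted curve at half-maximal effect; % is scaled to controls: 0 for no effect and ±100 for the full control effect; actives lower thioflavin S fluorescence by blocking filaments or displacing dye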
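His-tagged recombinant human tau (exons 2, 3 and 10 included), 1 uM, was induced to fibrillize by 30 uM sodium octadecylsulfate with compound present. After 15 h at 37 C, thioflavine S fluorescence (ex 450, em 510 nm) was read.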
Hsp90_Hop_PPI – changes Hsp90-Hop TPR2A binding signal, up or down. AlphaScreen TPR2A-His6 binding biotin-Hsp90 C-terminal peptide. Potency, µM (doses to about 57 µM), for inactives: top-dose activity change, negative = inhibition. 0.44% of 71,000 active. AID 595; active = well fitted curve in either direction with a large enough effect; inconclusive = small, poorly fitted or top-dose-only effect, or another doubt; also: potency is read from the fitted curve at half-maximal effect; % is scaled to controls: 0 for no effect and ±100 for the full control effect
Hsp90-TPR2A_inh – confirmation and counter-screen of Hsp90 TPR2A co-chaperone interaction disrupters | shares compounds with Hsp90_Hop_PPI | AlphaScreen TPR2A-His6 / biotin-Hsp90 peptide binding | activity, negative = inhibition, % at 40 µM or 46 µM, hits read low | 100% of 45 active | AID 632;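 active = compound lowering the Hsp90 and TPR2A binding signal, whether or not the linker counterscreen also flagged it as an artifact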
* marks the source's active call; other numbers are inactive results; i = inactive; ? = inconclusive; . = no result given; + = active, no number; ! = repeats disagree; [ ] = another dose, or the depositor's remark. Compounds with a hit are over-represented: about 2.3% of the library has one in this group of screens. Unless noted, calls follow the shape of the dose curve; as a rule, active = well fitted curve in the direction sought with a large enough effect; inconclusive = small, poorly fitted or top-dose-only effect, or another doubt; inactive = no such curve, though single readings can be large; an effect the other way counts as inactive or inconclusive.

SMILES BRCT_PPI_green BRCT_inh_red YjeE_inh Pol_III_holo_inh Tau_fil_binding Hsp90_Hop_PPI others
C[C@H]1CC[C@]2(NC1)O[C@@H]1C[C@@H]3[C@@H]4CC=C5C[C@H](O)CC[C@@]5(C)[C@H]4CC[C@@]3(C)[C@H]1[C@@H]2C . . i -0.8% ? -4.0%
CCn1nc(-c2ccccc2)nc2c(=O)n(C)c(=O)nc1-2 -2.2% -0.7% i -0.3% 79.5% 1.26µM* Hsp90-TPR2A_inh=+
[Cl-].[Cl-].[Hg+2] -10.1% 0.8% i 31.6µM* 11.8% -0.1%
COc1ccc2c(c1O)-c1cccc3c1[C@H](C2)N(C)CC3 0.6% -0.5% i 3.2% -10.0% -4.2%
CCCCCCCCc1ccc(O)cc1 -1.2% -2.7% i -6.2% -3.0% 1.7%
CCOC(=O)c1ccc(NC(=O)c2c(O)[nH]c(=O)[nH]c2=O)cc1 12.6µM* -2.0% i i i -4.2%
O=c1cccc2n1C[C@@H]1C[C@H]2CN2CCCC[C@H]12 . . i -2.2% 31.6µM* 0.4%
CCCN1CC[C@@H]2c3cc(O)ccc3CC[C@H]21 3.8% -4.4% i -4.2% -9.8% -7.0%
c1ccc(Nc2ccc(Nc3ccccc3)cc2)cc1 0.3% -0.7% i -5.2% 12.6µM* ?
C[C@@]12CC[C@H]3[C@@H](CCC4=CC(=O)CC[C@]43C)[C@H]1CCC2=O . . i 0.7% -1.9% -3.5%
Cc1nc2c(=O)n(C)c(=O)nc-2n(C)n1 . . . . . . Hsp90-TPR2A_inh=+
Nc1ccc2ccccc2c1 0.7% 0.2% i -10.4% 2.5% 0.7%
CN1CCC(n2nccc2N)CC1 -0.9% 0.9% i 56.4% -8.5% -0.2%
COc1ccc2[nH]c3c(c2c1)CCN=C3C 4.6%[34.4_µM] 1.0%[34.4_µM] i -9.3%[25.6_µM] 2.51µM* -21.2%[26_µM]
Nc1ccc(Cl)cc1N 7.9% -3.6% i -1.2% 2.51µM* -4.9%
CCOC(=O)C1CCN(/C=C2/C(=O)NC(=O)N(Cc3ccco3)C2=O)CC1 -1.7% -0.5% i 7.94µM* -9.5% -13.6%
C[n+]1c(/C=C\c2ccc(O)c3ncccc23)[se]c2ccccc21 -2.2%[15.4_µM] 4.9%[15.4_µM] i -8.3%[11.4_µM] ? 3.16µM*
[Cd+2].[Cl-].[Cl-] -3.0% -0.5% ? 0.0631µM* 5.3% -10.2%
CN[C@H]1[C@H](C)O[C@@H](O[C@@H]2C/C=C(/C)C/C(C)=C\C=C/CC[C@@H](C)CNC(=O)/C=C\C=C/[C@H]2C)C[C@@H]1O . . i 2.8%[11.4_µM] 195.9%[11.4_µM] -2.6%[11_µM]
C=C(C)[C@H]1[C@H]2OC(=O)[C@@H]1[C@]1(O)C[C@H]3O[C@]34C(=O)O[C@H]2[C@]14C . . i -2.6% 31.6µM* ?
COc1cc2c(cc1OC)[C@]13CC[N@+]4(C)CC5=CCO[C@H]6CC(=O)N2[C@@H]1[C@@H]6[C@@H]5C[C@]34O -0.3%[15.4_µM] -1.1%[15.4_µM] i -10.7%[11.4_µM] -3.8%[11.4_µM] 0.9%[11_µM]
Cn1nc(-c2ccccc2)nc2c(=O)n(C)c(=O)nc1-2 . . . . . . Hsp90-TPR2A_inh=+
CN1C[C@@H](CS(=O)(=O)N(C)C)C[C@H]2c3cccc4c3c(cn4C)C[C@@H]21 -2.7% -2.2% i -3.8% 9.9% -4.6%
CN(N=O)c1cc(O)ccc1O ? 31.6µM* 100µM* 3.16µM* ? ?
CC[C@H]1[C@@H]2C[C@@H]3[C@@H]4N(C)c5ccccc5[C@@]45C[C@@H]([C@H]2[C@@H]5O)N3[C@@H]1O . . i -8.2% ? -1.2%

Screening data as filed in PubChem.
